FEN1 inhibitor – inhibitors of human flap endonuclease 1. hit rate 0.35% among 390,000. Recombinant FEN1 flap cleavage, fluorescence, 15 min. Potency, µM (highest dose often 114 µM), for the others: at the top dose activity change, negative = inhibition, actives largely listed as inhibitors; further: potency means the concentration at half of the fitted maximal effect; nearly all actives have a fitted effect of over 65% in size
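Read-out was taken twice, immediately and after 15 min, following addition of 50 nM substrate to 10 nM FEN1 that had sat with test compound for 15 min at room temperature. Curves came from a four-parameter Hill model.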
PI4K2A inh – blocks human PI4K2A kinase activity; Q9BTU6; purified PI4K2A, ADP-Glo luminescence, 1 h; hits give low values; activity change, negative = inhibition, % at 76.9 µM; hit rate 0.13% among 420,000; AID 1346378; in the data active means activity change below about -50%; inconclusive means mostly about -30% to -49%;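 further: -100% = wells without enzyme as full effect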
Target sequence (Q9BTU6 whole entry, looked up): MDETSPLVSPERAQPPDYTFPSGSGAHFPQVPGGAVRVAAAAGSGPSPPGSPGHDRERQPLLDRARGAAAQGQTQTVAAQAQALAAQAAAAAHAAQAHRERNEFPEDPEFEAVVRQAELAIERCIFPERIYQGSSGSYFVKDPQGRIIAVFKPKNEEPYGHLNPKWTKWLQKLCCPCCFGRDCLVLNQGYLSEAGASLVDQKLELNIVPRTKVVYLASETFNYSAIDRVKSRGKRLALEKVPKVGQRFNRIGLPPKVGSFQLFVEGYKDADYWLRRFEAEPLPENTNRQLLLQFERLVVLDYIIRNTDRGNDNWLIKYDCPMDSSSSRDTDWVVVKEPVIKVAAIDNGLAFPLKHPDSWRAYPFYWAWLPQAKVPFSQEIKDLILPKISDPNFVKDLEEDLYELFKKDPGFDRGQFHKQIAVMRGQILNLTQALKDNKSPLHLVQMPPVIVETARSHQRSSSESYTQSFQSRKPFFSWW
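ADP-Glo luminescence measured ADP generated by PI4K2A enzyme (4 ug/mL before mixing) with 1.2 mM PI substrate (pre-mix) and 300 microM ATP (pre-mix). Tris pH7.5 buffer with MgCl2, Triton X-100; 1 h reaction at ambient temperature.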
Tb PGK inh – T. brucei PGK inhibition | PGK/GAPDH coupled, Kinase-Glo luminescence, 60 min | Potency, µM (series often up to 57.5 µM), inactives show at the highest dose activity change, negative = inhibition, most hits filed as inhibitors | hit rate 0.043% among 380,000 | AID 602233; further: potency means the concentration at half of the fitted maximal effect; nearly all actives have a fitted effect of over 60% in size
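Luminescent ATP detection (Kinase-Glo Plus) follows a 60-minute room-temperature incubation, with wells lacking PGK as controls. Buffer: 100 mM TEA (pH 7.6), 5 mM MgCl2, 0.01% Tween-20. Coupling enzyme GAPDH (100 nM final) supplies unstable 1,3-BPG in-well.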
TDP1 inh – blocks human tyrosyl-DNA phosphodiesterase 1; hit rate 0.28% among 350,000; recombinant TDP1, AlphaScreen DNA substrate cleavage; Potency, µM (highest dose often 130 µM), for the others: at the highest dose activity change, negative = inhibition, most hits filed as inhibitors; Q9NUW8; AID 485290; further: potency means the concentration at half of the fitted maximal effect; nearly all actives have a fitted effect of over 40% in size
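E. coli-derived human Tdp1, 1 nM final. Cpd preinc 15 min RT; substrate 15 nM final, 5 min RT; AS bead mix 10 ug/ml final, 10 min RT. Signal loss = tyrosine-FITC cleavage. No-enzyme wells = max signal.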
APE1 inh – inhibitors of human APE1 endonuclease. P27695. recombinant APE1, TAMRA/BHQ-2 abasic DNA cleavage fluorescence. Potency, µM (top dose mostly 65.8 µM), for inactives: at the top dose activity change, negative = inhibition, hits mostly inhibitors. hit rate 0.35% among 350,000. AID 2517;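 further: potency means the concentration at half of the fitted maximal effect; plate controls were vehicle for no effect and reference inhibitor for full effect; nearly all actives have a fitted effect of over 55% in size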
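Kinetic fluorescence read (525 ex/598 em nm, three reads 60 s apart) of AP-site incision; signal = third minus first read. Enzyme 0.75 nM, dual-labelled THF duplex 50 nM, compound preincubation 15 min RT.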
Tb PFK block – inhibitors of T. brucei phosphofructokinase; hit rate 0.17% among 330,000; Potency, µM (series often up to 57.5 µM), inactives show at the top dose activity, negative = inhibition, actives largely listed as inhibitors; T. brucei PFK, ADP-Glo luminescence;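 further: potency means the concentration at half of the fitted maximal effect; 0% = uninhibited 1x PFK enzyme wells and -100% = no-enzyme wells; nearly all actives have a fitted effect of over 60% in size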
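Compounds were pin-transferred as a titration series up to 57 uM into substrate buffer (0.5 mM F6P, 0.1 mM ATP, pH 8.0), then 1.25 nM PFK was added and reactions ran 45 min before ADP-Glo detection.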
* marks the source's active call; other numbers are inactive results; i = inactive; ? = inconclusive; . = no result shown; [ ] = remark or other dose. Only some compounds are listed: those with a hit (about 0.8% of all), similar ones and a draw of the others. Unless noted, the call rests on the fitted dose curve; in most records, active means well fitted curve in the direction sought with a large enough effect; inconclusive means small, poorly fitted or top-dose-only effect, or another doubt; inactive means no such curve, though single readings can be large; an effect the other way counts as inactive or inconclusive. Unless noted, on the % scale 0 is the no-effect control and ±100 the full control effect.

SMILES	FEN1 inhibitor	PI4K2A inh	Tb PGK inh	TDP1 inh	APE1 inh	Tb PFK block
C#CCOCCOCCOCCNc1nc(N2CCN(C(=O)CCCCCCCCCCNC(=O)[C@H](CCCCN)n3cc(CCO)nn3)CC2)nc(N2CCN(C(=O)CCCCCCCCCCNC(=O)[C@H](CCCCN)n3cc(CCO)nn3)CC2)n1	79.4µM*	1.8	13.0%	13.8%	-40.5%	29.9%
CC1=NN(c2ccc(S(=O)(=O)O)cc2C)C(=O)C1	-8.8%	-67.7*	2.8%	-3.5%	?	0.2%
CC(C)(C)OC(=O)Cc1nnc(CNC(=O)c2ccccc2)s1	.	.	.	-0.3%	.	.
C#CCOCCOCCOCCNc1nc(N2CCN(C(=O)CCCCCCCCCCNC(=O)[C@H]([C@@H](C)CC)n3cc(CCCCN=C(N)N)nn3)CC2)nc(N2CCN(C(=O)CCCCCCCCCCNC(=O)[C@H](CCCCN)n3cc(C[C@@H](C)CC)nn3)CC2)n1	.	.	.	0.0%	?	-7.1%
CN(C)c1ccc(/C=C/c2ccc3ccccc3[n+]2C)cc1	39.8µM*	?	-29.1%	2.6%	-1.7%	-22.0%
CN1CCN(C2=CC3=CC(=C(C#N)C#N)CCC3CC2)CC1 (configuration not stated)	-7.9%	-4.3	-4.8%	6.9%	-1.2%	-6.8%
C[C@@H]1[C@H](c2ccccc2)OCCS(=O)(=O)N1Cc1ccc(Cl)cc1	-5.6%	.	.	.	.	.
CC(C)(C)C(=O)COC(=O)c1ccccc1O	0.3%	1.2	-5.7%	1.9%	?	1.8%
CN(C)c1ccc(/C=C/c2ccc3c4ccccc4ccc3[n+]2-c2ccccc2)cc1	8.91µM*	-54.1*	?	14.7%	-2.7%	-11.5%
O=C(NCc1ccco1)C1CCN(S(=O)(=O)N2CCOCC2)CC1	-17.0%	-85.0*	0.9%	-2.0%	-2.6%	-6.5%[0.46 µM]
O=C(Nc1ccc(S(=O)(=O)NCc2ccco2)cc1)c1ccc(F)cc1	-20.7%	-1.0	-12.5%	56.2µM*	-26.4%	-4.1%
Nc1c(C(=O)NCC2CCCO2)sc2nc3c(c(-c4ccco4)c12)CC/C3=C\c1ccco1 (configuration not stated)	3.16µM*	-75.9*	?	?	2µM*	-23.2%
CC[N+](CC)(CC)CCOC(=O)C(C1CCCC1)C1CCCC1	.	0.3	.	.	.	.
C#CCOCCOCCOCCNc1nc(N2CCN(C(=O)CCCCCCCCCCNC(=O)[C@H](CCCCN)n3cc(CCO)nn3)CC2)nc(N2CCN(C(=O)CCCCCCCCCCNC(=O)[C@H](CCCN=C(N)N)n3cc(C[C@@H](C)CC)nn3)CC2)n1	22.4µM*	-2.4	14.5%	9.3%	?	-4.6%
Nc1c(C(=O)Nc2nc3ccccc3s2)sc2nc(-c3cccs3)ccc12	-28.6%	-63.4*	-7.0%	.	0.1%	-2.2%
COc1ccc(/C=C2\SC(=S)N(CCCC(=O)Nc3ccc(C(=O)O)cc3)C2=O)cc1OC	?	-0.8	-13.8%	50.1µM*	?	-22.0%
Cc1ccc(C)n1-c1ccc(C(=O)NN)cc1	7.9%	-81.6*	-6.9%	4.2%	-0.9%	0.1%
O=C(OCC(=O)N1CCN(C(=O)c2ccco2)CC1)c1ccccc1NCCO	0.6%	-4.3	i	44.7µM*	-43.5%	-23.6%
CCN1/C(=C/C=C/C=C/c2sc3ccccc3[n+]2CC)Sc2ccccc21	31.6µM*	.	.	2.9%	?	?
CCOc1ccc(/C=C2/SC(=S)N(CCC(=O)Nc3ccc(C(=O)O)cc3)C2=O)cc1	-33.0%	-7.1	?	10µM*	7.52µM*	13.1%
O=C(NCCCN1CCOCC1)C(=O)N/N=C/c1c2ccccc2cc2ccccc12	39.8µM*	3.9	-11.6%	5.6%	0.2%	-2.0%
Cc1ccc(CCn2c3c(c4cc(Cl)ccc42)CN(C)CC3)cn1	.	-4.8	.	.	.	.
O=C(N/N=C/c1ccc2c(c1)OCO2)c1cccnc1	3.7%	4.2	i	-0.8%	54.2%	7.9%
Cc1cc2nc3ccc(=[N+](C)C)cc-3sc2cc1N	22.4µM*	?	-28.7%	?	?	-18.2%
CC(C)[C@H]1COCCS(=O)(=O)N1Cc1cccc([N+](=O)[O-])c1	-9.6%	.	.	.	.	.
Cc1c(N2C(=O)CSC2=S)c(=O)n(-c2ccccc2)n1C	-4.1%	4.1	2.0%	-4.6%	-5.5%	0.2%
COc1cc(OC)c(OC)cc1/C=C/c1ccnc2ccccc12	?	-0.2	-0.6%	.	.	.
COc1c(O)cc2oc(-c3ccc(O)cc3)cc(=O)c2c1O	-7.2%	-4.5	-2.4%	15.4%	?	15.5%
